# Measurements: PubChem BioAssay (EPA / NIEHS)
# Records with an inconclusive call do not appear. Activity calls are given as the source filed them. How the source made its calls: active means hit-call score of the fitted dose curve at least 0.9, where 1 is the maximum; inconclusive means response in the unintended direction; inactive means score below 0.9.
# Experiment: Tanguay_ZF_120hpf_SWIM_legacy: (Legacy) Oregon State University Tanguay Lab 120 Hour Post-fertilization zebrafish Assay for Swim Bladder Malformation (AID 2283654);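 further: swim bladder malformation in each larva scored yes or no under brightfield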
# Method: Tanguay_ZF_120hpf_legacy is a whole embryo, multiplexed endpoint assay using zebrafish larvae exposed for 120 hours post fertilization on a 96-well plate.Tanguay_ZF_120hpf_SWIM_legacy is one of one assay component(s) measured or calculated from the Tanguay_ZF_120hpf_legacy assay. It is designed to make measurements of zebrafish development as detected with brightfield microscopy of developing zebrafish embryos.Data from the assay component Tanguay_ZF_120hpf_SWIM_legacy was analyzed into 1 assay endpoints. This assay endpoint, Tanguay_ZF_120hpf_SWIM_legacy, was analyzed in the positive analysis fitting direction relative to DMSO as the negative control and baseline of activity. Using a type of morphology reporter, gain-of-signal activity can be used to understand changes in developmentals as they relate to the whole embryo. To generalize the intended target to other relatable targets, this assay endpoint is annotated to the zebrafish development intended target family, where the subfamily is swim bladder morphogenesis.
# Zebrafish husbandry: Tropical 5D wild-type adult zebrafish were housed in at an approximate density of 1000 per 100 gallon tank at the Sinnhuber Aquatic Research Laboratory, Oregon State University, Corvallis, OR. Each tank was kept at standard laboratory conditions of 28C on a 14-h light/10-h dark photoperiod in fish water consisting of reverse osmosis water supplemented with a commercially available salt (Instant Ocean). Spawning funnels were placed into the tanks the night prior, and embryos were collected and staged. To increase bioavailability, the chorion was enzymatically removed using pronase (63.6mg/ml, >/= 3.5U/mg, Sigma-Aldrich: P5147) at 4 hours post fertilization (hpf) using a custom automated dechorionator.Chemical exposures: Six hpf dechorionated embryos were placed 1 embryo per well in a 96-well plate prefilled with 90 ul of EM using automated embryo placement systems (AEPS). Ten microliters of each row of dilution plate 2 was added to 2 exposure plates. The final DMSO concentration used was 0.64% (vol/vol). Thirty-two embryos were also exposed to 5uM trimethyltin chloride (positive control). Plates were sealed to prevent evaporation and foil covered to reduce light exposure and kept in a 28C incubator. Embryos were statically exposed until 120 hpf. At 24 hpf, embryos were assessed for photomotor response using a custom photomotor response analysis tool (PRAT) and for developmental toxicity endpoints (MO24: mortality at 24 hpf, DP: developmental progression, SM: spontaneous movement, and NC: notochord distortion). At 120 hpf, locomotor activity was measured using Viewpoint Zebralab and assessed for 18 endpoints. Zebrafish acquisition and analysis program (ZAAP), a custom program designed to inventory, acquire, and manage zebrafish data, was used to collect developmental endpoints as either present or absent (i.e., binary responses were recorded). If mortality occurred for an embryo (at either 24 or 120 hpf), the non-mortality endpoints were not measured.
SMILES,outcome,AC50
CC/C(=C(/CC)c1ccc(O)cc1)c1ccc(O)cc1,inactive,
Clc1ccccc1C(c1ccccc1)(c1ccccc1)n1ccnc1,inactive,
CN(C)C(=O)C1(N2CCCCC2)CCN(CC[C@@]2(c3ccc(Cl)c(Cl)c3)CN(C(=O)c3ccccc3)CCO2)CC1,inactive,
CCCCCCCCCC(=O)O,inactive,
CC[C@@H]1C[C@H](N(Cc2cc(C(F)(F)F)cc(C(F)(F)F)c2)C(C)=O)c2cc(C(F)(F)F)ccc2N1C(=O)OC(C)C,inactive,
CCN(Cc1cccnc1)C(=O)c1cccc(Cl)c1[C@]1(C)C(=O)N(Cc2ccc(OC)cc2OC)c2ccc(Cl)cc21,inactive,
COCC(C)OCC(C)OCC(C)O (stereo not given),inactive,
c1ccc2ccccc2c1,inactive,
O=C1c2ccccc2C(=O)N1CCc1noc(-c2ccc(CN3CCCCCC3)s2)n1,inactive,
OCCO,inactive,
CC(C)(C)c1cc(/C=C2\SC(N)=NC2=O)cc(C(C)(C)C)c1O,inactive,
C[C@]12CC[C@@H]3c4ccc(O)cc4CC[C@H]3[C@@H]1CC[C@H]2O,inactive,
CCCCCCCCOc1ccc(C(=O)c2ccccc2)c(O)c1,inactive,
O=C(Nc1ccc(Cl)cc1)Nc1ccc(Cl)c(Cl)c1,inactive,
Oc1ccccc1,inactive,
CC(C)(O)c1ccc(CNC(=O)c2cccnc2Oc2ccc3nonc3c2)cc1,inactive,
NC(=O)c1nc(-c2cccc(-c3cc(F)ccc3OCC(F)(F)C(F)(F)F)c2)n[nH]1,,26.4 µM (active)
O=C(O)Cn1c(=O)n(Cc2ccc(Br)cc2F)c(=O)c2ccc(Cl)cc21,inactive,
Cc1cc(F)ccc1-c1cc(N2CC[C@@H](O)[C@H]2CO)ncc1N(C)C(=O)C(C)(C)c1cc(C(F)(F)F)cc(C(F)(F)F)c1,inactive,
Cc1cc2c(cc1C(F)(F)F)N(C(=O)Nc1ccc(Oc3cccnc3C)nc1)CC2,inactive,

SMILES,outcome,AC50
Clc1cc(Cl)c2c(c1)N=C1CCCCCN1C2,inactive,
O=C(O)c1ccccc1C(=O)OCc1ccccc1,inactive,
CCCC(=O)OCCC(C)C,inactive,
O=c1[nH]sc2ccccc12,inactive,
CC(O)CC(C)(C)O (stereo not given),inactive,
NCc1cccc(C2CCN(C(=O)c3ccc(C#Cc4ccccc4F)o3)CC2)c1,inactive,
CCCCCCCC[Si](OCC)(OCC)OCC,inactive,
c1ccc2n[nH]nc2c1,inactive,
O=c1c(-c2ccc(O)cc2)coc2cc(O)cc(O)c12,inactive,
CCCCCCCCCCCO,inactive,
Oc1ccc2ccccc2c1,inactive,
CN(C)c1ccc(C(=C2C=CC(=[N+](C)C)C=C2)c2ccc(N(C)C)cc2)cc1,inactive,
O=C1CCC(C2CCCCC2)CC1,inactive,
Cc1oc2c(NC(=O)c3c(Cl)cccc3Cl)cccc2c1C(C)(C)O,inactive,
COc1ccc2cc(S(=O)(=O)N[C@H](CC(=O)N[C@H](Cc3ccc(CN4[C@H](C)CCC[C@@H]4C)cc3)C(=O)N(C)C(C)C)c3ccc4c(c3)OCO4)ccc2c1,inactive,
CCN(CC)C(=O)c1cc(S(=O)(=O)Cc2ccccc2)c(N2CCC(c3ccccc3)CC2)cc1N(CC)CCN(C)C,inactive,
CC[C@H](NC(=O)c1cc(F)ccc1NS(=O)(=O)c1cccc2cccnc12)c1ccccc1,inactive,
C[C@]12CC[C@@H]3c4ccc(O)cc4CC[C@H]3[C@@H]1CCC2=O,inactive,
CCCCOC(=O)c1ccc(O)cc1,,46 µM (active)
CCCOC(=O)c1cc(O)c(O)c(O)c1,inactive,
